# PubChem BioAssay (NCI)
# Several values for one entry are separate records, joined by “and”; a condition that tells them apart may be missing. Identical values can stand only once. About 83,000 compounds went through this panel and 20% of them were active in at least one assay; those are over-represented in the sample as a whole.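 The endpoint reported here, percent growth, reads 100 for growth as untreated, 0 for no net growth and -100 for all cells dead.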 Activity calls are given as the source filed them. Rule for the calls: active = growth percent below 10; inactive = the rest.
# Tests used:
# Assay in all cases: NCI-60 one-dose screen, 48 h (100 = growth as untreated, 0 = no growth, -100 = all killed)
# Settings in all cases: 10 µM unless noted
# SR leukemia = test system: SR leukemia
# RPMI-8226 leukemia = test system: RPMI-8226 leukemia
# OVCAR-8 ovarian = test system: OVCAR-8 ovarian
# OVCAR-5 ovarian = test system: OVCAR-5 ovarian
# OVCAR-4 ovarian = test system: OVCAR-4 ovarian
# SK-OV-3 ovarian = test system: SK-OV-3 ovarian
# IGROV1 ovarian = test system: IGROV1 ovarian
# OVCAR-3 ovarian = test system: OVCAR-3 ovarian
# HS 578T breast = test system: HS 578T breast
# NCI/ADR-RES ovarian = test system: NCI/ADR-RES ovarian
SMILES,growth (SR leukemia),growth (RPMI-8226 leukemia),growth (OVCAR-8 ovarian),growth (OVCAR-5 ovarian),growth (OVCAR-4 ovarian),growth (SK-OV-3 ovarian),growth (IGROV1 ovarian),growth (OVCAR-3 ovarian),growth (HS 578T breast),growth (NCI/ADR-RES ovarian)
CCN(CC)C(=S)SCCO,92.5% (inactive),99.5% (inactive),103% (inactive),110% (inactive),113% (inactive),111% (inactive),107% (inactive),106% (inactive),103% (inactive),102% (inactive)
CCOc1ccc(/C=C\C(=O)O)cc1,81.6% (inactive),113% (inactive),98.7% (inactive),117% (inactive),108% (inactive),139% (inactive),101% (inactive),–,112% (inactive),110% (inactive)
CCCCCc1cc[n+](CC(=O)c2ccccc2)cc1,115% (inactive) and 100% (inactive),104% (inactive) and 107% (inactive),97.2% (inactive) and 99.3% (inactive),97.6% (inactive) and 101% (inactive),110% (inactive) and 85.2% (inactive),101% (inactive) and 105% (inactive),91.6% (inactive) and 108% (inactive),–,106% (inactive),98.6% (inactive) and 103% (inactive)
O=COCCCc1ccccc1,117% (inactive),102% (inactive),99.2% (inactive),105% (inactive),120% (inactive),98.1% (inactive),104% (inactive),–,96.6% (inactive),108% (inactive)
CC(NC(=O)CCl)c1ccccc1 (stereo not given),99.2% (inactive),107% (inactive),105% (inactive),109% (inactive),98.7% (inactive),102% (inactive),104% (inactive),–,92.5% (inactive),104% (inactive)
OCc1ccccc1F,92.6% (inactive),106% (inactive),83.3% (inactive),76.9% (inactive),97.5% (inactive),87% (inactive),85.7% (inactive),–,109% (inactive),75.7% (inactive)
C/C(CC(C)C)=N/NC(N)=S,90.9% (inactive),73.7% (inactive),69% (inactive),114% (inactive),72.2% (inactive),105% (inactive),97.4% (inactive),48.1% (inactive),96.8% (inactive),46.7% (inactive)
CCC/C(=N/NC(N)=O)c1ccco1,96.1% (inactive),95.2% (inactive),98% (inactive),91.2% (inactive),102% (inactive),91.6% (inactive),104% (inactive),117% (inactive),97.5% (inactive),100% (inactive)
CC(C)(C)OC(=O)c1ccc(NCc2cc(O)ccc2O)cc1,3.5% (active),1.66% (active),17.2% (inactive),106% (inactive),12.3% (inactive),44.6% (inactive),-14.3% (active),-83.8% (active),30.8% (inactive),23.1% (inactive)
CC1=CC(=O)c2cccc(NC3=NCCO3)c21,91.6% (inactive),91.6% (inactive),102% (inactive),95.2% (inactive),95.1% (inactive),103% (inactive),104% (inactive),–,103% (inactive),97.5% (inactive)
c1ccc2c[n+](Cc3ccc4ccccc4n3)ccc2c1,98.1% (inactive),57.2% (inactive),69% (inactive),105% (inactive),67.1% (inactive),88.5% (inactive),80.5% (inactive),–,86.2% (inactive),102% (inactive)
C/C=C(/C(=O)NC(N)=O)C(C)C,88.7% (inactive),113% (inactive),96.2% (inactive),116% (inactive),119% (inactive),99.4% (inactive),114% (inactive),–,107% (inactive),107% (inactive)
C=CCN1C(=O)c2ccccc2C1=O,99.9% (inactive),92.9% (inactive),97.5% (inactive),102% (inactive),107% (inactive),–,98.7% (inactive),110% (inactive),99.8% (inactive),96% (inactive)
Clc1ccc2c(c1)N(C1CCCN(Cc3ccccc3)C1)c1ccccc1S2 (stereo not given),16.1% (inactive),25.9% (inactive),37.9% (inactive),73.4% (inactive),79.9% (inactive),–,43.8% (inactive),53.3% (inactive),14.4% (inactive),24.8% (inactive)
N#CC1c2ccccc2C=CN1C(=O)c1ccccc1 (stereo not given),91.7% (inactive) and 146% (inactive),105% (inactive) and 159% (inactive),92.7% (inactive) and 85% (inactive),110% (inactive) and 87.5% (inactive),96.8% (inactive) and 89.7% (inactive),120% (inactive) and 128% (inactive),101% (inactive) and 73.9% (inactive),–,94.2% (inactive) and 150% (inactive),108% (inactive) and 107% (inactive)
NC1=NC(c2ccccc2)N=C(Nc2ccccc2)N1 (stereo not given),2.95% (active),95.5% (inactive) and 130% (inactive),97.6% (inactive) and 101% (inactive),101% (inactive) and 94.7% (inactive),117% (inactive) and 62.4% (inactive),–,110% (inactive) and 111% (inactive),9.87% (active) and -1.56% (active),26.1% (inactive) and 42.4% (inactive),111% (inactive) and 109% (inactive)
O=C(/C=C/C=C/c1ccc2c(c1)OCO2)N1CCCCC1,92.4% (inactive) and 86% (inactive),102% (inactive) and 124% (inactive),101% (inactive) and 97.4% (inactive),96.4% (inactive),103% (inactive) and 96.8% (inactive),–,105% (inactive) and 6.71% (active),121% (inactive) and 104% (inactive),104% (inactive) and 94.8% (inactive),98% (inactive) and 106% (inactive)
Cc1ccc2cccc([N+](=O)[O-])c2n1,97.7% (inactive) and 94% (inactive),111% (inactive) and 92.8% (inactive),101% (inactive) and 108% (inactive),104% (inactive) and 101% (inactive),128% (inactive) and 103% (inactive),102% (inactive) and 100% (inactive),109% (inactive) and 114% (inactive),–,111% (inactive) and 109% (inactive),113% (inactive) and 102% (inactive)
CCN(CC)Cc1cc2[nH]c3c4ccc(Cl)cc4ncc3c2cc1OC,-49.9% (active) and -13.8% (active),-39.2% (active),83.2% (inactive) and 80.6% (inactive),98% (inactive) and 98.6% (inactive),33.3% (inactive) and -1.1% (active),–,293% (inactive) and 63.1% (inactive),87.5% (inactive),-7.12% (active) and 99.3% (inactive),78.1% (inactive) and 102% (inactive)
O=C(O)c1c2c(nc3ccccc13)Cc1ccccc1-2,94.9% (inactive) and 98% (inactive),97% (inactive) and 84.1% (inactive),96.3% (inactive) and 96.2% (inactive),109% (inactive) and 88.1% (inactive),116% (inactive) and 97.6% (inactive),–,121% (inactive) and 85.6% (inactive),102% (inactive) and 95.6% (inactive),94.1% (inactive) and 84.2% (inactive),107% (inactive) and 95.7% (inactive)
COc1ccc(/C=C/C(=O)O)cc1OC,110% (inactive) and 106% (inactive),102% (inactive) and 106% (inactive),108% (inactive) and 103% (inactive),106% (inactive) and 109% (inactive),–,103% (inactive) and 107% (inactive),104% (inactive) and 115% (inactive),108% (inactive) and 104% (inactive),103% (inactive) and 102% (inactive),108% (inactive) and 105% (inactive)
O=C(O)C1CSCN1 (stereo not given),97.4% (inactive),106% (inactive) and 105% (inactive),113% (inactive) and 98.8% (inactive),118% (inactive) and 88.8% (inactive),112% (inactive) and 102% (inactive),–,106% (inactive),–,136% (inactive) and 112% (inactive),108% (inactive) and 87.2% (inactive)
N#Cc1ccc(/C=C/C(=O)c2ccccc2)cc1,-63.9% (active),-35.6% (active) and -54.9% (active),98.9% (inactive) and 98.8% (inactive),108% (inactive) and 91.1% (inactive),95.2% (inactive) and 103% (inactive),123% (inactive) and 106% (inactive),–,55.4% (inactive) and 75.5% (inactive),128% (inactive) and 102% (inactive),111% (inactive) and 95.8% (inactive)
